Assay outcomes (PubChem)
Sa RN4220 lethal: growth inhibition of S. aureus RN4220, primary screen, OD600; 16 h; inhibition, % (no concentration beside the values); 330,000 tested, 0.33% active; AID 1259311, 2017; in the data active means inhibition above about 85%;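 further: plate controls were untreated cells for no effect and reference antibiotic for full effect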
CCHF vOTU inh: CCHFV vOTU protease inhibitors, primary screen, biochemical, Pep-AMC substrate, fluorescence | Crimean-Congo hemorrhagic fever virus L polyprotein viral ovarian tumor (vOTU) protease … | inhibition, % at 11.5 µM | 370,000 tested, 0.55% active | AID 651958, 2012; in the data active means inhibition above about 30%; further: 0% = vehicle wells with enzyme and 100% = no enzyme wells
PfHsp40 rescue: rescue of yeast from PfHsp40 toxicity, primary screen, S. cerevisiae, ATP luminescence; S. cerevisiae expressing PfHsp40, growth rescue; 340,000 tested, 0.68% active; growth rescue, % at 12.5 µM; in the data active means growth rescue above about 28%, passing the limit was not always enough;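 further: yeast W303a lacking pdr1 and pdr3 grown in galactose medium; growth measured after three days at 30 °C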
Mtb hypoxia inh: PubChem AID 1159583 | M. tuberculosis hypoxia-regulated fluorescent reporter, fluorescence | 300,000 tested, 0.1% active | fluorescence inhibition, % (concentration not given with the values); in the data active means fluorescence inhibition mostly above about 23%, no sharp cut-off; inactive means mostly below about 17%
Sa ugtP lethal: growth inhibition of ugtP-null S. aureus, primary screen, RN4220 ugtP deletion, OD600; 330,000 tested, 0.54% active; 16 h; growth inhibition, % (test concentration not listed); in the data active means growth inhibition above about 68%;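 further: plate controls were untreated wells for no effect and antibiotic for full effect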
Vc quorum ag: inducers of Vibrio cholerae quorum light production without autoinducers, primary screen, BH1578 luxS cqsA deficient, single point | V. cholerae BH1578 lux reporter, luminescence, 6 h | activation, % at 18.7 µM | 350,000 tested, 0.16% active; in the data active means activation mostly above about 9.7%, no sharp cut-off
* hit, by the source's call; i = inactive; . = not tested or not shown. An excerpt weighted towards active compounds, which were near 1.7% of everything screened.

SMILES	Sa RN4220 lethal	CCHF vOTU inh	PfHsp40 rescue	Mtb hypoxia inh	Sa ugtP lethal	Vc quorum ag
Cc1ccc(C=NNC(=O)C2CCN(Cc3ccc(F)cc3Cl)CC2)o1	-3.3	.	.	6.9	2.2	.
O=[N+]([O-])c1ccc(C=NN2CCNC2=S)o1	.	19.5	.	.	.	-0.1
Cc1cc(S(=O)(=O)N2CCN(c3ccccn3)CC2)ccc1F	2.5	1.9	-0.1	3.4	1.8	i
CC(C)Oc1ccc(S(=O)(=O)N2CCOCC2)cc1NC(=O)CC1OC(=O)c2ccccc21 (stereo not given)	7.0	-10.1	0.2	2.7	2.3	i
NS(=O)(=O)c1ccc(NC(=O)c2ccc(Cl)c(S(=O)(=O)NCc3ccco3)c2)cc1	-1.8	6.4	-0.3	22.2*	3.4	0.8
CC(C)=CCc1c2c(c3occ(-c4ccc(O)c(O)c4)c(=O)c3c1O)C=CC(C)(C)O2	.	28.5	3.6	.	.	.
O=C(Nc1ccccc1OC(F)F)c1ccc(Br)o1	-0.4	-0.6	-0.8	.	3.0	32.1*
N#Cc1c(Nc2ccccc2)c(C=NNCCO)c[nH]c1=O	4.7	.	.	6.0	6.4	.
COCCNC(=S)NN=C(C)c1cccc([N+](=O)[O-])c1	10.7	.	.	-2.2	4.6	.
CC(=O)Oc1c(Sc2ccccc2[N+](=O)[O-])c(C)nn1C(C)(C)C	6.2	19.0	42.3*	5.9	1.6	i
COc1ccc(C(=O)Nc2ccc(OC)c([N+](=O)[O-])c2)cc1Br	-0.2	8.7	13.6	-1.0	4.1	29.2*
COc1ccc(C(=O)c2ccc(Cl)cc2)c2ccccc12	-5.2	2.1	-1.5	.	95.5*	0.9
CCN1CCN(c2ccc(S(=O)(=O)N3CCCCC3)cc2NC(=O)c2ccc([N+](=O)[O-])o2)CC1	10.0	-0.9	-1.4	5.9	3.4	-0.6
O=C(O)CNc1nc(-c2ccccc2)nc2c1oc1ccccc12	7.0	0.2	-0.2	5.4	3.8	-0.5
CCOC(=O)Cn1c(COc2ccccc2OC)[n+](C)c2ccccc21	-2.5	4.9	.	-9.1	1.5	i
CN=C(Nc1ccc(Br)cc1)SC1CC(=O)N(c2ccc(OC)cc2)C1=O (stereo not given)	-16.5	-7.7	43.4*	1.3	-11.5	-0.3
O=C(O)c1ccccc1NS(=O)(=O)c1ccc(NN=Cc2cccc(Cl)c2)c([N+](=O)[O-])c1	-11.5	11.4	3.1	7.8	89.5*	.
O=C(CC1N=C2c3ccccc3N=C(SCc3ccc(F)cc3)N2C1=O)NCc1ccco1 (stereo not given)	-1.7	-7.0	1.4	0.1	22.3	16.7*
O=C(CNc1cccc(C(F)(F)F)c1)NN=Cc1cn(-c2ccccc2)nc1-c1ccccc1	-9.6	.	.	3.9	-23.3	.
CCc1ccc(OCC(=O)Nc2cccc3c2CCCC3)cc1	24.8	11.1	8.4	6.3	98.9*	-0.3
O=C(N/N=C/c1c(O)n(C2CCCCC2)c(=S)[nH]c1=O)c1ccccc1O	76.7	20.1	-0.8	8.3	92.4*	i
Cn1nnnc1NCc1cccc(Cl)c1	-0.2	-6.1	0.7	16.8	2.0	2.1
C[n+]1c(-c2ccc(C=NNC(=O)c3ccc(C(=O)NN=Cc4ccc(-c5cn6ccccc6[n+]5C)cc4)cc3)cc2)cn2ccccc21	.	2.7	92.1*	.	.	i
Cc1ccccc1NC(=O)c1cc2ccccc2o1	3.0	-7.5	0.0	-5.4	-0.6	i
c1coc(-c2nc3ccccc3nc2-c2ccco2)c1	13.7	51.5*	-0.7	.	-13.9	5.3
O=C(NN=Cc1cccs1)c1n[nH]c2c1CCC2	3.4	.	.	1.1	3.9	.
O=C(CCN1C(=O)C2C3C=CC(C4CC34)C2C1=O)Oc1cccc2cccnc12 (stereo not given)	100.2*	10.4	-0.5	-2.4	98.1*	i
Cc1ccc([C@@H]2CC=C(C(=O)O)[C@H](c3ccc(F)cc3)N2S(=O)(=O)c2ccc(C)cc2)cc1	.	17.3	6.6	.	.	-0.4
Cc1cccc(NC(=O)c2ccccc2O)c1C	28.3	9.7	57.1*	15.4	-3.8	-7.1
